# Assay outcomes from PubChem.
# Only some compounds are listed: those with a hit (about 2.2% of all), similar ones and a draw of the others.
# miR-122 sensor: inhibitors of miR-122 in Huh7 cells; activation (reporter increase), % at 12.5 µM; 340,000 compounds, 0.3% hits; AID 602342; Huh7 miR-122 Renilla luciferase sensor, 48 h; neutral wells = 0, positive control = 100;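 active = mean replicate activation score at least 90 and every replicate individually at or above 90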;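 also: higher luciferase means less miR-122 activity so hits act as miR-122 inhibitors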
# PGC1a acetyl inh: PGC1a acetylation modulation, inhibitor mode; U2OS PGC1a acetylation, AlphaScreen anti-acetyl-lysine; with virally co-expressed GCN5 acetyltransferase; inhibition, % at 15.6 µM; 350,000 compounds, 0.17% hits; AID 651687;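 active = every replicate shows inhibition of at least 40%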
# DENV2 CPE: inhibitors of DENV2 cytopathic effect; 350,000 compounds, 1.7% hits; CPE inhibition, % at 9.99 µM; DENV2-infected cells, cytopathic effect rescue, plate reader; AID 651640; in the data active = CPE inhibition above about 20%, passing the limit was not always enough; tested in BHK-21 cells
# PvdQ acylase: P. aeruginosa PvdQ acylase inhibition. AID 488965. purified PvdQ acylase, fluorescence plate reader. inhibition, % at 10 µM. 340,000 compounds, 0.063% hits; in the data active = inhibition above about 30%, passing the limit was not always enough
# C2C12 statin: suppression of simvastatin myotoxicity; 330,000 compounds, 0.78% hits; AID 602340; rescue of ATP level, % at 7.49 µM; C2C12 myotubes + simvastatin, ATP luminescence, 48 h; scaled: DMSO 0, geranylgeraniol control 100;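 active = mean ATP rescue above about 67%, or every replicate alone reaching that limit, limit read from the data, passing the limit was not always enough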;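 also: myotubes were challenged with 10 µM simvastatin during compound exposure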
# Hits are given with their value; - = inactive; ? = inconclusive; . = not tested or not shown; ! = repeats disagree; [ ] = another dose, or the depositor's remark.
SMILES,miR-122 sensor,PGC1a acetyl inh,DENV2 CPE,PvdQ acylase,C2C12 statin
CC(CNC(=O)Cn1ccc(NC(=O)OCc2ccccc2)nc1=O)c1ccccc1 (centres undefined),.,.,36,-,-
CN(C)C(=O)C[C@@H]1C=C[C@@H](NC(=O)NC2CCCCC2)[C@H](CO)O1,-,-,73,.,-
COCC(=O)Nc1ccc2c(c1)OC[C@@H](C)N(Cc1cccc(F)c1)C[C@@H](C)[C@@H](OC)CN(C)C2=O,.,-,-,.,-
Cc1cc(C)c(C)c(S(=O)(=O)NCc2ccncc2)c1C,122,.,-,-,-
C[C@@H]1CN([C@H](C)CO)C(=O)c2cccc(NC(=O)C3CC3)c2O[C@H]1CN(C)Cc1ccc(C(F)(F)F)cc1,106[16.7 µM],-,-,.,-
COc1cccc(NC(=O)CCN2CCN(c3ccccc3F)CC2)c1,-,-,.,-,78
CC(=O)CCc1c[nH]c2c(C(=O)O)cccc12,-,-,.,-,103.8
O=C(O)CCCC(=O)Nc1ccccc1Br,-,-,.,-,71.3
CCOC(=O)c1ccc(NC(=O)N2CCc3ccccc3C2)cc1,-,-,-,-,-
COC1=CC(=O)c2nc(Cl)ccc2C1=O,.,.,-,.,.
C[C@H](CO)N1C[C@H](C)[C@@H](CN(C)Cc2cncnc2)Oc2cc(C#CC3CCCC3)ccc2S1(=O)=O,95[16.7 µM],-,-,.,-
C[C@@H]1CCCCO[C@H](CN(C)C(=O)Nc2cccc3ccccc23)[C@@H](C)CN([C@H](C)CO)C(=O)c2cc(NS(=O)(=O)c3ccc(F)cc3)ccc2O1,-,-,-,.,.
CN(C)CC(=O)N1[C@H](C#N)[C@H](c2ccc(C#CC3CCCC3)cc2)[C@H]1CO,.,-,-,.,-
CO[C@H]1CN(C)C(=O)c2cc(NC(=O)CC(F)(F)F)ccc2OC[C@H](C)N(C(=O)C2CCCCC2)C[C@H]1C,.,-,50.1,.,.
Cc1cc(C(=O)Nc2cccc3c2O[C@H](CN(C)S(=O)(=O)c2ccc(F)cc2)[C@@H](C)CN([C@H](C)CO)C3=O)n(C)n1,-,-,-,.,.
Cn1c(-c2ccco2)n[nH]c1=S,.,-,-,-,.
CCCNC(=O)N1[C@H](C#N)[C@H](c2ccc(-c3cccc(OC)c3)cc2)[C@H]1CO,.,-,58.4,.,-
Cc1ccc(CNCc2cc(Cl)ccc2O)cc1,-,-,87.6,-,-
Cc1ccccc1S(=O)(=O)NCC[C@H]1CC[C@H](NC(=O)C2CCCC2)[C@@H](CO)O1,-,-,-,.,-
O=C(c1cc(-c2ccccc2)n[nH]1)N1CCN(S(=O)(=O)c2ccccc2)CC1,-,-,43,-,-
Nc1[nH]c(C(=O)c2ccc(Br)cc2)c(-c2c(F)cccc2F)c1C(=O)NCCc1c[nH]c2ccccc12,.,.,39,.,.
CCCNC(=O)N(C)C[C@@H]1Oc2cc(C3=CCCCC3)ccc2S(=O)(=O)N([C@@H](C)CO)C[C@@H]1C,-,-,-,.,95
O=C(C[C@@H]1CC[C@H](NC(=O)NC2CCCC2)[C@H](CO)O1)NCc1ccc(F)cc1,-,-,-,.,-
CC(C)(C)[C@H]1C=C(C(=O)N2CCCC2)O[C@@H](OCc2ccc(CO)cc2)C1,.,-,-,.,.
C[C@@H]1CCCCO[C@@H](CN(C)C(=O)CCCN(C)C)[C@H](C)CN([C@@H](C)CO)C(=O)c2cc(NC(=O)CCCN(C)C)ccc2O1,-,-,?,.,.
SMILES,miR-122 sensor,PGC1a acetyl inh,DENV2 CPE,PvdQ acylase,C2C12 statin
Cc1noc(C)c1NC(=O)Nc1ccc2c(c1)C(=O)N([C@H](C)CO)C[C@H](C)[C@H](CN(C)C(=O)Nc1ccccc1)OCCCC[C@H](C)O2,-,-,68,.,-
COc1ccc(S(=O)(=O)N(C(C)=O)c2ccc3oc(=O)sc3c2)cc1,-,-,.,-,87
C[C@H](CO)N1C[C@H](C)[C@H](CN(C)Cc2ccncc2)Oc2cc(C3=CCCC3)ccc2S1(=O)=O,-,-,36,.,-
COc1ccc(CC(=O)NC2CCCCCC2)c(OC)c1,.,.,63.8,-,-
Cc1ccc(S(=O)(=O)N(C)C[C@@H]2Oc3ccc(NC(=O)Nc4ccc(F)cc4)cc3C(=O)N([C@@H](C)CO)C[C@@H]2C)cc1,-,-,-,.,-
CCOC(=O)c1ccc(Nc2ncnc3ccc(C)cc23)cc1,-,-,.,-,-
COCCCNS(=O)(=O)c1ccc(OC)c(Cl)c1Cl,-,-,.,-,-
C#CCNC(=O)C1=C[C@H](c2ccc3c(c2)OCO3)C[C@H](OCCCCO)O1,.,.,26,.,.
O=C(Nc1cccc(Cl)c1)Nc1sccc1-c1nc2ccccc2s1,-,-,63,-,.
CCN(Cc1ccccc1)C(=O)c1[nH]c2ccc(OC)cc2c1C,125,-,-,-,-
CCCC(=O)Nc1ccc2c(c1)C(=O)N(C)C[C@@H](OC)[C@@H](C)CN(CCC(F)(F)F)[C@H](C)CO2,.,-,-,.,-
CN(C)C(=O)C[C@@H]1CC[C@H](NS(=O)(=O)c2ccccc2)[C@H](CO)O1,-,-,-,.,-
O=C(NCCN1C(=O)S/C(=C\c2cccnc2)C1=O)C1CC(=O)N(Cc2ccco2)C1 (centres undefined),-,-,-,-,-
COc1cccc(-n2c(Cc3cc(=O)[nH]c(=O)[nH]3)nnc2SCC(=O)N2CCCC2)c1,.,.,.,-,.
CC(=O)n1cc([C@@H]2C=C(C(=O)O)O[C@H](OCc3ccc(CO)cc3)C2)c2ccccc21,-,-,28!,-,-
CC(=O)NC[C@H]1[C@@H](c2ccc(-c3ccccc3)cc2)[C@@H](CO)N1C(=O)C1CCC1,-,-,31,.,-
O=C(Nc1ccccc1)N1CCCCN2[C@H](CO)[C@H](c3ccc(-c4ccncc4)cc3)[C@H]2C1,-,-,37.6,.,-
CCCc1nnc(N2C(=O)c3cccc4cccc(c34)C2=O)s1,-,-,.,-,85
Cc1noc(C)c1NC(=O)Nc1cccc2c1O[C@@H](CN(C)Cc1ccc(C(=O)O)cc1)[C@@H](C)CN([C@@H](C)CO)C2=O,-,-,45,.,-
COCC(=O)Nc1ccc2c(c1)OC[C@@H](C)N(Cc1cccc(F)c1)C[C@H](C)[C@H](OC)CN(C)C2=O,.,-,35,.,-
C[C@@H]1CCCCO[C@@H](CN(C)C(=O)Nc2ccc(C(F)(F)F)cc2)[C@H](C)CN([C@H](C)CO)C(=O)c2cc(NS(=O)(=O)c3ccc(F)cc3)ccc2O1,-,-,69,.,.
Cc1ccc(S(=O)(=O)N2C[C@H]3[C@H]4C(=O)N(Cc5ccccc5)C(=O)[C@H]4CC(=O)[C@H]3[C@@H]2c2ccccc2F)cc1,-,-,-,.,-
C#CC(=O)N(c1ccc(OC)c(OC)c1)C(C(=O)NC1CCCC1)c1cccs1 (centres undefined),-,103,.,-,-
NC(c1csc(NC(=O)Nc2cccc(Cl)c2)n1)C1CCCCC1 (centres undefined),-,-,112.1,.,-
CC=Cc1ccc2n(c1=O)C[C@@H]1[C@@H](CO)[C@H](C(=O)NCCN3CCCC3)N(C(=O)NC(C)C)[C@H]21 (mixture of isomers),.,.,-,.,-
COc1ccc(CNC2CCCc3ccccc32)cc1OC (centres undefined),-,.,-,-,-
C[C@@H]1CN([C@H](C)CO)C(=O)c2cc(NC(=O)CCN3CCOCC3)ccc2O[C@@H]1CN(C)S(=O)(=O)c1cccs1,-,-,-,.,-
CCNC(=S)NNC(=O)C1CCCCC1,140.5,-,.,-,.
